Bioassay records deposited in PubChem BioAssay by National Center for Advancing Translational Sciences (NCATS).
Only some compounds are listed: those with a hit (about 6.5% of all), similar ones and a draw of the others.
FMDV inh: antivirals against foot and mouth disease virus; FMDV antiviral cell-based qHTS; Potency, µM (series often up to 57.9 µM), for the others: top-dose activity change, negative = inhibition, most hits filed as inhibitors; hit rate 1.2% among 410,000; AID 1159524; calls by dose curve; tested in HEK293T cells; note: read-out not given here; potency is the fitted concentration of half-maximal effect; nearly all actives have a fitted effect of over 45% in size
Vaccinia Venus: inhibitors of vaccinia virus (Venus reporter) | Vaccinia virus Venus reporter expression, fluorescence | Potency, µM (top dose mostly 36.5 µM), for the others: at the highest dose activity change, negative = inhibition, hits mostly inhibitors | AID 720580 | hit rate 0.46% among 330,000; calls by dose curve; tested in A549 cells; note: potency is the fitted concentration of half-maximal effect; nearly all actives have a fitted effect of over 30% in size
Vaccinia mCherry: inhibitors of vaccinia virus infection (mCherry reporter signal); Vaccinia virus mCherry reporter infection, fluorescence; Potency, µM (highest dose often 36.5 µM), inactives show at the top dose activity change, negative = inhibition, most hits filed as inhibitors; hit rate 0.63% among 310,000; AID 720579; calls by dose curve; tested in A549 cells; note: potency is the fitted concentration of half-maximal effect; nearly all actives have a fitted effect of over 35% in size
Lassa entry inh: blocks Lassa virus binding to or entry into cells; Lassa virus pseudotype entry inhibition, cell reporter; Potency, µM (titrated, usually from 37.9 µM), inactives show top-dose activity change, negative = inhibition, usual class: inhibitors; hit rate 1.2% among 300,000; AID 540256; calls by dose curve; tested in HEK293 cells; note: potency is the fitted concentration of half-maximal effect; nearly all actives have a fitted effect of over 50% in size
MARV entry inh: blocks Marburg virus binding to or entry into cells | hit rate 1.8% among 300,000 | Marburg virus pseudotyped entry inhibition, cell reporter | Potency, µM (titrated, usually from 37.8 µM), for inactives: at the highest dose activity change, negative = inhibition, most hits filed as inhibitors; calls by dose curve; tested in HEK293 cells; note: potency is the fitted concentration of half-maximal effect
HCMV inh: blocks human cytomegalovirus replication; HFF cells, HCMV-luciferase reporter, 72 h; hits give low values; activity change, negative = inhibition, % at 57.5 µM; hit rate 4.5% among 410,000; AID 1259415; in the data active = activity change below about -60%; inconclusive = no clear call, values can overlap the other calls; inactive = above about -39%
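Screen run at 2 compound doses on HFFs infected with reporter HCMV, MOI 1 PFU/cell. Luciferase activity from cell lysates at 72 h post infection gave inhibition relative to buffer-only and Salinomycin wells.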
* marks the source's active call; other numbers are inactive results; i = inactive; ? = inconclusive; . = not tested or not shown; [ ] = dose if it differs, or a comment. % is set by controls: 0 for no effect and ±100 for the full control effect.

SMILES	FMDV inh	Vaccinia Venus	Vaccinia mCherry	Lassa entry inh	MARV entry inh	HCMV inh
Cc1nc2c(ccc3nc(NC(=O)c4ccc5c(c4)OCCO5)sc32)s1	.	-24%	-7%	-24%	?	-82*
O=C(Nc1ccc(F)cc1F)c1ccc2c(c1)CCN2S(=O)(=O)c1ccc(Cl)cc1	-18%	-16%	-16%	?	-11%[46.1 µM]	-27
CN(C)c1nc(OCCNC(=O)COc2ccc(Cl)cc2Cl)nc(N(C)C)n1	?	.	.	5%	-1%	10
Cc1cc(N2CCCC2=O)cc(C)c1S(=O)(=O)NCCOc1ccc(C(C)(C)C)cc1	?	?	?	12µM*	?	-91*
CSc1nc(C(=O)N2CCOc3ccc(CN4CCN(Cc5ccccn5)CC4)cc3C2)cs1	40%	1%	-11%	.	.	.
CN1C[C@H](CNC(=O)OCc2ccccc2)C[C@H]2c3cccc4c3c(cn4C)C[C@@H]21	-17%	.	.	.	?	.
CN1CCN(CCc2nc3cc(NC(=O)COc4ccccc4)ccc3n2C)CC1	-13%	.	.	-2%	-7%	-9
COc1ccccc1-c1cc(C(=O)N/N=C/c2sccc2C)c2ccccc2n1	?	-9%	.	?	13µM*	?
CC(=O)c1cccc(NC(=O)CN2C(=O)c3cccnc3Sc3ccccc32)c1	8%	-5%	4%	1%[46.1 µM]	.	77
CC(C)(C)C(=O)Nc1ccc(NC(=O)C(C)(C)C)cc1	17%	-10%	-3%	.	.	-84*
CCOc1ccc(-c2nc(-c3cccnc3)no2)cc1	-12%	-6%	-13%	10µM*	5.6µM*	110
CCOC(=O)c1cc(C)n(CC2CCC(C(=O)Nc3ccc(C(C)=O)cc3)CC2)c1C (configuration not stated)	?	-12%	-12%	1%[46.1 µM]	.	-25
COc1ccc(Cn2cnc3cnc(-c4cc(OC)c(OC)c(OC)c4)cc32)cc1OC	.	.	.	.	.	39
CCOc1ccc(CNC(=S)N/N=C/c2ccc(OC)c(OC)c2)cc1	8%	?	?	2.8µM*	-72%	3
COC(=O)[C@H]1[C@H](CO)[C@H]2Cn3c(ccc(Br)c3=O)[C@H]2N1C(C)=O	.	.	.	.	.	20
Cc1nc(-c2ccc(C(=O)Nc3ccc(F)cc3)cc2)cs1	-16%	-20%	i	?	6.3µM*	?
Cc1nc(-c2ccc(S(=O)(=O)Nc3cc(Cl)ccc3C)cc2)co1	33%	1%	-6%	-10%[46.1 µM]	.	29
COc1ccc(-n2c(-c3ccc(Cl)cc3)cc3c2CC(C)(C)CC3=O)c(OC)c1	-27%	?	-20%	-6%[46.1 µM]	?	-35
CCN(CCCNC(=O)CN1N=C(c2ccc(OC)cc2)CCC1=O)c1cccc(C)c1	-22%	-7%	-12%	-7%[46.1 µM]	.	-6
COc1cc(Cl)nn(-c2ccccc2)c1=O	-1%	-7%	-10%	-6%	?	-39
c1ccc(Cc2nnc3sc(-c4ccncc4)nn23)cc1	-6%	.	.	-1%	0%	?
O=C(O)c1ccc(-n2c(=O)c3ccccc3c3ccccc3c2=O)cc1	35µM*	-14%	-1%	4%[46.1 µM]	-4%[46.1 µM]	-26
CCOc1ccc(CSC2=NCCN2)cc1Cl	-14%	.	.	?	15µM*	35
CCN(C(C)=O)c1cnc(C=NNC(N)=S)c2ccccc12	2%	?	?	8.9µM*	?	-97*
Cc1ccc(S(=O)(=O)N2CCN(S(=O)(=O)c3ccc4c(c3)OCCCO4)CC2)cc1	.	-21%	10%	.	.	.
SMILES	FMDV inh	Vaccinia Venus	Vaccinia mCherry	Lassa entry inh	MARV entry inh	HCMV inh
O=C(Nc1nccs1)c1cc2c(s1)CCCCC2	8.9µM*	?	.	?	?	-64*
Cc1ccc(Cn2c(CNS(=O)(=O)c3ccc(Cl)s3)nc3cccnc32)cc1	70%	-15%	-2%	29%[46.1 µM]	.	-20
O=C(O)c1ccc(Nc2c3ccccc3nc3ccccc23)cc1	-23%	-11%	-21%	22%	3%	-10
COc1ccc(Cc2nccc3cc(OC)c(OC)cc23)cc1OC	18µM*	?	?	?	?	-77*
CCOC(=O)C1=C(C)N=C2SC(C)C(=O)N2C1c1ccc(C(=O)OC)cc1 (configuration not stated)	-15%	-5%	-15%	24%	13%	47
CC1CCN(C(=O)c2scc3c2OCCO3)CC1	2%	1%	-6%	0%	26%	-63*
CCCCC12CN3CC(C)(CN(C1)C3c1c(C)[nH]c(=O)[nH]c1=O)C2=O (configuration not stated)	-6%	1%	6%	14%[46.1 µM]	2%[46.1 µM]	3
Cc1ccc(NC2=C(NC(=O)c3ccccc3)C(=O)c3ccccc3C2=O)cc1Cl	-27%	?	?	?	?	?
CCOC(=O)c1cc(C#N)c(N2CCOCC2)nc1-c1ccccc1	?	0%	-4%	-21%	0%[46.1 µM]	-35
CCCCCCCCCC[n+]1ccc(/C=C/c2ccc(N(C)C)cc2)c2ccccc21	.	.	i	.	.	.
O=C(Cc1ccc(F)cc1)NC(Cc1c[nH]c2ccccc12)C(=O)O (configuration not stated)	17%	-2%	-6%	10%	3%[46.1 µM]	-62*
CC(=O)Oc1ccc(N(C(C)=O)S(=O)(=O)c2cccs2)c2ccccc12	16µM*	2%	-2%	14%[14.3 µM]	12µM*	-24
COCC(=O)Nc1cc(C(=O)N[C@H]2CCCCNC2=O)c2c(c1)nc(-c1ccncc1)n2C	2%	0%	-4%	.	.	.
COc1cccc(NC(=O)N[C@H]2CC[C@@]34CCCN3C(=O)CCC[C@H]4C2Cc2ccccc2)c1 (some centres not stated)	.	.	.	.	.	-4
COc1ccc(C(=O)/C=C/c2ccccc2)c(OC)c1	-17%	?	?	.	.	-68*
CCc1ccc(NC(=O)CSC2=Nc3ccccc3C3=NC(CCC(=O)NCc4cccs4)C(=O)N23)cc1 (configuration not stated)	-24%	-8%	-15%	-10%[46.1 µM]	.	?
CCCOc1ccc(/C=C/C(=O)Nc2sc(C)c(C)c2C(=O)OCC)cc1OC	-1%	-10%	-5%	9%[46.1 µM]	.	-5
COc1ccc(C(=O)Nc2cc(C(C)C)c(O)c(S(=O)(=O)c3ccc(OC)cc3)c2C)cc1	61%	-16%	-11%	2%[46.1 µM]	?	-104*
CCOP(=O)(OCC)c1nc(-c2ccc(Cl)cc2Cl)oc1N1CCCCC1	-20%	-24%	-1%	6.3µM*	?	?
C=C1C[C@@]2(C)CCCC3=CC(=O)C=C[C@@]32Oc2ccccc21	.	.	.	.	.	-14
CC(C)[n+]1ccn(C2=C([O-])c3ccccc3C(=O)/C2=N\S(=O)(=O)c2ccccc2)c1	?	?	?	2%	?	-87*
Cc1cc(=O)n2c(sc3ccccc32)c1C#N	0%	-9%	i	4%	10%[46.1 µM]	-91*
COCc1ccc(C(=O)NC2CCCc3c2cnn3-c2ccc(C)c(C)c2)o1 (configuration not stated)	?	.	.	.	.	-77*
O=C(NCc1cccs1)O[C@H]1CC[C@@]23CCCN2C(=O)CCC[C@H]3[C@H]1Cc1ccccc1	.	.	.	.	.	-14
Cc1cc(Nc2cccc(C(F)(F)F)c2)nc2ccc(NC(=O)c3cccnc3)cc12	28µM*	11µM*	10µM*	?	.	-107*
Cc1ccccc1CN(C)Cc1cc(=O)oc2c(C)c(C)ccc12	?	-6%	-28%	2.8µM*	4µM*	-15
